Compound activity (PubChem BioAssay)
Hits are enriched below; roughly 0.44% of the tested compounds scored in any of these assays.
EPAC2 agonist = agonists of human EPAC2 (RAPGEF4) | Q8WZA2 | EPAC2 activation, biochemical qHTS; response scale: 100% = 6.5 mM cAMP response | Potency, µM (series often up to 154 µM), for the others: at the top dose activation, most hits filed as activators | 0.079% of 360,000 active | AID 720711; further: nearly all actives have a fitted effect of over 50% in size
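qHTS, titration series. 100 nM EPAC2 / 250 nM Rap1B-BODIPY-GDP / 50 uM GDP; RT; ex 480/em 540 nm, 5-min reads to 30 min. Norm. to 6.5 mM cAMP = activation.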
EPAC1 ag = agonists of human EPAC1; 0.073% of 360,000 active; O95398; AID 720707; Potency, µM (titrated, usually from 154 µM), for inactives: at the top dose activation, most hits filed as activators; EPAC1 agonist qHTS, biochemical assay; response scale: 100% = response to 6.5 mM cAMP; further: nearly all actives have a fitted effect of over 60% in size
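Multi-concentration qHTS readout: loss of Rap1B-bound BODIPY-GDP fluorescence driven by 100 nM EPAC1 with excess GDP (50 uM), monitored kinetically at room temperature; agonist response expressed relative to 6.5 mM cAMP.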
EPAC1 antagonist = blocks human EPAC1 exchange factor. O95398. EPAC1 GEF assay, Rap1b-BODIPY-GDP exchange fluorescence. Potency, µM (highest dose often 115 µM), for the others: at the top dose activity change, negative = inhibition, actives largely listed as inhibitors. 0.14% of 360,000 active;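 further: plate controls were vehicle for no effect and positive control for full effect; nearly all actives have a fitted effect of over 50% in size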
USP1 inh = USP1/UAF1 (human) deubiquitinase inhibition; O94782; recombinant USP1/UAF1, Ub-Rhodamine cleavage fluorescence; Potency, µM (doses to about 57.1 µM), for the others: at the top dose activity change, negative = inhibition, most hits filed as inhibitors; 0.23% of 390,000 active; AID 743255; further: on the % scale 0 is the no-effect control and ±100 the full control effect; nearly all actives have a fitted effect of over 60% in size
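In this screen, compounds sit with the deubiquitinase complex (1nM) for 15 min at room temperature before Ub-Rho is added at 150nM final. Fluorescence rise is then followed for 6 reads every 60 seconds.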
EPAC2 antag = blocks human EPAC2 exchange factor | AID 720708 | 0.18% of 360,000 active | EPAC2 GEF exchange of Rap1B-BODIPY-GDP, fluorescence | Potency, µM (series often up to 114 µM), without a hit: at the top dose activity, negative = inhibition, usual class: inhibitors; further: on the % scale 0 is the no-effect control and ±100 the full control effect; nearly all actives have a fitted effect of over 45% in size
* marks the source's active call; other numbers are inactive results; ? = inconclusive; . = not tested or not shown. The call rests on the fitted dose curve; in most records, active means well fitted curve in the direction sought with a large enough effect; inconclusive means small, poorly fitted or top-dose-only effect, or another doubt; inactive means no such curve, though single readings can be large; an effect the other way counts as inactive or inconclusive. Potency means the concentration at half of the fitted maximal effect.

SMILES | EPAC2 agonist | EPAC1 ag | EPAC1 antagonist | USP1 inh | EPAC2 antag
O=C1C=C(N2CC2)c2ccccc2C1=O | 15.0% | 13.6% | ? | 7.08µM* | ?
O=c1[nH]c(=S)n(-c2ccc(Br)cc2)c(O)c1C=Nc1ccc(N2CCOCC2)cc1 | -4.4% | -17.5% | -0.2% | 31.6µM* | 24.9%
Cc1cccc(N2C(=O)NC(=O)/C(=C\c3cc(C)n(-c4sc5c(c4C#N)CCCC5)c3C)C2=O)c1C | -2.7% | 11.7% | 35.5µM* | ? | -22.3%
COc1ccc(N=Cc2c(O)n(Cc3ccccc3)c(=S)[nH]c2=O)c(OC)c1 | 100µM* | 10.5% | -9.5% | 11.6% | 0.6%
CN1C(=O)C(=Cc2ccc(N3CCCCCC3)o2)C(=O)N(C)C1=S | ? | 11.5% | -5.2% | 25.1µM* | -0.6%
Nc1ccc2ccc3cccc[n+]3c2c1 | 112µM* | 100µM* | 342.2% | 28.2µM* | 359.7%
CN1C[C@@H]2[C@@H]3C(=O)N(Cc4ccccc4)C(=O)[C@@H]3[C@](Cc3ccccc3)(C1=O)N2C(=O)c1ccc(F)cc1 | 5.6% | 0.5% | -4.0% | ? | -11.7%
Cc1cccc(-n2c(O)c(/C=C/C=Nc3ccccc3)c(=O)[nH]c2=O)c1 | -21.6% | 100µM* | 6.4% | ? | 9.1%
CN1/C(=C\C=C2C(=O)NC(=S)NC2=O)C(C)(C)c2ccccc21 | 50.1µM* | ? | 130.6% | ? | 199.8%
O=c1[nH]c(=S)n(-c2ccc(F)cc2)c(O)c1/C=N/N1CCOCC1 | -3.8% | 8.1% | 9.4% | -20.4% | 7.3%
Cc1cc(C)cc(-n2c(/C=C/c3cccc(F)c3)nc3ccccc3c2=O)c1 | . | . | . | -23.0% | .
CCC1(O)C(=O)OCc2c1cc1n(c2=O)Cc2cc3c(N)cccc3nc2-1 (centres undefined) | -2.4% | -1.1% | -12.3% | -12.6% | 14.4%
N#Cc1cc2c(nc1SCC(=O)Nc1ccc(OC(F)(F)F)cc1)C1CCN2CC1 | . | . | . | -0.7% | .
Nc1ccc2nonc2c1[N+](=O)[O-] | ? | ? | 1.4% | 31.6µM* | -1.5%
N#Cc1cc(NC(=O)c2ccc(Cl)cc2)ccc1Sc1ccccc1 | -14.3% | -14.2% | 5.0% | . | ?
COc1ccc(OC)c(N=Cc2c(O)n(Cc3ccccc3)c(=S)[nH]c2=O)c1 | ? | 7.7% | 5.6% | 28.2µM* | 4.0%
C[C@H](CO)N1C[C@H](C)[C@H](CN(C)S(=O)(=O)c2ccccc2)Oc2ccc(NC(=O)NC3CCCCC3)cc2CC1=O | 4.7% | 7.1% | ? | -6.5% | -11.3%
Cn1cccc1/C=C1/C(=O)NC(=O)N(Cc2ccc(F)cc2)C1=O | 8.0% | 1.7% | ? | -12.8% | 2.5%
CNS(=O)(=O)c1ccc(N=Cc2c(O)n(-c3cccc(C)c3)c(=O)[nH]c2=O)cc1 | 26.0% | 11.8% | 9.5% | -5.4% | -4.5%
CN(C)c1ccc(N=Cc2c(O)n(CCC3=CCCCC3)c(=O)[nH]c2=O)cc1 | 18.8% | ? | 16.8% | -0.1% | 15.6%
CN(c1ccc(O)cc1)c1ccc([N+](=O)[O-])c2nonc12 | -0.5% | 3.2% | -17.0% | -16.2% | -23.1%
CCOc1ccc(N2C(=O)/C(=C/c3ccco3)C(=O)NC2=S)cc1 | 2.6% | -3.2% | 11.2µM* | 22.4µM* | ?
O=c1[nH]c(=S)n(-c2ccccc2F)c(O)c1C=Nc1ccc(N2CCOCC2)cc1 | ? | 56.2µM* | 88.2% | 25.1µM* | 92.7%
COc1ccccc1Cc1c(-c2ccc(C)cc2)nc2cc(C)c(Br)c(C)n12 | 15.4% | ? | -19.7% | . | 6.7%
COC(=O)c1ccc(COC(=O)c2nn(C)c(=O)c3ccccc23)cc1 | 5.5% | -6.6% | ? | -18.9% | -13.4%
SMILES | EPAC2 agonist | EPAC1 ag | EPAC1 antagonist | USP1 inh | EPAC2 antag
O=C1NC(=O)N(c2ccccc2)C(=O)/C1=C\c1ccc([N+](=O)[O-])s1 | 4.5% | -4.1% | ? | 17.8µM* | 12.7%
O=c1cc(-c2ccc(O)c(O)c2)oc2cc(O)cc(O)c12 | 6.4% | -21.8% | 44.7µM* | ? | 1.8%
Cc1cc(C=C2C(=O)NC(=S)NC2=O)c(C)n1-c1ccc2c(c1)OCO2 | -0.7% | -5.8% | 56.2µM* | -12.7% | -5.3%
COc1cccc(C(C)(O)c2nc(-c3cccc(F)c3)cs2)c1 (centres undefined) | 5.6% | -6.9% | -24.9% | . | ?
COc1ccc(OC)c(N2C(=O)NC(=O)/C(=C\c3ccc([N+](=O)[O-])s3)C2=O)c1 | -14.6% | -5.9% | ? | ? | 5.7%
C[n+]1c(-c2ccccc2)c2cc(N)ccc2c2ccc(N)cc21 | 3.1% | -11.6% | -6.8% | ? | -21.4%
O=[N+]([O-])c1cc([As](=O)(O)c2ccc(O)c([N+](=O)[O-])c2)ccc1O | -0.6% | -4.2% | 9.9% | -12.3% | 17.8µM*
Cc1cccc(N=Cc2c(O)n(-c3ccccc3C)c(=O)[nH]c2=O)c1 | -1.9% | -0.7% | 2.5% | -15.0% | 2.1%
Cc1ccc([C@H]2C[C@H](n3cc(C4CC4)nn3)[C@@H](O)CN2Cc2cccs2)cc1 | 5.8% | -7.3% | -11.9% | ? | -0.3%
O=C(Nc1ccc(Oc2ccc(Cl)cc2)c(Cl)c1)c1cc(I)cc(I)c1O | 4.2% | -13.7% | 39.8µM* | ? | ?
CN1C(=O)NC(=O)/C(=C/c2ccc([N+](=O)[O-])s2)C1=O | 0.0% | 6.8% | ? | 25.1µM* | 1.4%
O=C1c2ccccc2-c2cc3ccccc3cc21 | -1.6% | 6.0% | 1.7% | -24.7% | 5.7%
Cn1cccc1/C=C1/C(=O)NC(=S)N(Cc2ccc(F)cc2)C1=O | 3.1% | -11.7% | 15.8µM* | -28.9% | -0.3%
CCN(CC)c1ccc(N=Cc2c(O)n(CCC3=CCCCC3)c(=O)[nH]c2=O)cc1 | ? | 5.3% | 6.8% | 193.3% | 56.2µM*
Cc1cc(C)cc(-n2c(O)c(C=Nc3ccc(N4CCOCC4)cc3)c(=O)[nH]c2=S)c1 | -3.9% | 11.4% | -23.8% | -20.5% | 21.5%
COc1ccc(C(SCC(NC(=O)OCc2ccccc2)C(=O)O)c2ccc(OC)cc2)cc1 (centres undefined) | 2.8% | -4.4% | -3.9% | -2.5% | 14.1µM*
CCCCn1c(O)c(C(=O)/C=C/c2c[nH]c3ccccc23)c(=O)[nH]c1=O | 9.1% | 13.5% | 12.3% | 25.1µM* | 4.5%
Brc1nc(-c2ccccc2)nc(-c2ccccc2)c1Br | 2.3% | -4.1% | 2.9% | -11.1% | -27.2%
CCOc1ccc(N2C(=O)/C(=C\c3cccs3)C(=O)NC2=S)cc1 | 6.5% | -2.9% | 21.8% | -19.9% | 9.0%
COc1cc(C(=O)OCc2cc(=O)c(O)co2)ccc1OC(F)F | -8.0% | 1.7% | -1.7% | ? | -3.7%
Cc1ccccc1-n1c(O)c(/C=C/C=Nc2ccccc2)c(=O)[nH]c1=O | ? | 89.1µM* | 64.2% | 31.6µM* | 88.5%
CC1(C)OC(c2ccccc2)=C/C(=C/C=C2C(=O)NC(=S)NC2=O)O1 | -42.0% | -118.8% | 77.1% | -42.5% | ?
